Sampled rows, rich in hits. Any-hit rate of the full collection: about 2.7%.
aDG glyco up = activators of alpha-DG glycosylation, primary screen, uHTS, Pro5-aDG cells, AlphaScreen; alpha-DG glycosylation AlphaScreen (IIH6); 0% Pro5, 100% B10-LARGE cell signal; activation, % at 10 µM; 0.22% of 360,000 active;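 active = activation of at least 8% versus controls, or a plate z-score of at least 8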;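 also: Pro5 are CHO cells carrying HIG-tagged alpha-DG that lacks glycosylation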
NadD block = inhibitors of S. aureus NadD, primary screen, biochemical, colorimetric, uHTS; AID 602399, 2012; purified NadD enzyme, colorimetric absorbance read-out; inhibition, % at 20 µM; 0.78% of 360,000 active; in the data active = inhibition above about 26%
MPTP block = mitochondrial permeability transition pore inhibitors, primary screen, biochemical, isolated mouse mitochondria, absorbance. Ca2+ swelling absorbance, 30 min. inhibition, % at 10 µM. 1.4% of 360,000 active;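 active = inhibition of 50% or more, scaled per plate between neutral and stimulator controls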;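 also: 0% = DMSO wells given calcium and 100% = 1 mM EGTA wells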
TAG inh = inhibitors of triacylglycerol accumulation, primary screen, cell-based, uHTS, fluorescence, H9c2; 0.66% of 230,000 active; AID 651582, 2012; inhibition, % at 12.5 µM; H9c2 cells, Nile Red lipid (TAG) fluorescence; cells loaded with 200 µM oleic acid;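 active = pattern-corrected inhibition of lipid staining of at least 50% with the nuclear-stain viability signal not falling by more than 50%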;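 also: 0% = DMSO wells and 100% = triacsin C control wells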
TAG conf = triacylglycerol accumulation inhibitors, retest, confirmation, cell-based, single concentration, Nile Red fluorescence, H9c2 | shares compounds with TAG inh | H9c2 lipid accumulation; cells loaded with 200 µM oleic acid | inhibition, % at 12.5 µM | 71% of 990 active;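 active = mean inhibition across replicates of 40% or more; inactive = mean inhibition below 40%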;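 also: plate controls were DMSO only wells for no effect and Triacsin C treated wells for full effect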
Active calls of the source: *; nt = no result given.

SMILES | aDG glyco up | NadD block | MPTP block | TAG inh | TAG conf
Cc1ccc(C(=O)Nc2cc(C)c(OCC(=O)N3CCOCC3)c(C)c2)cc1 | 0.0 | 3.2 | -3.2 | 63.2* | 41.6*
O=C(Nc1ccc(-c2csc(Nc3cccc(C(F)(F)F)c3)n2)cc1)c1ccccc1 | 0.2 | 14.3 | 1.4 | 51.3* | 62.9*
Nc1cc2c(cc1Br)[nH]c(=O)c1ccccc12 | -0.2 | 9.9 | -2.5 | 77.0* | 62.3*
c1ccc(-c2nc(N3CCOCC3)cc(N3CCOCC3)n2)cc1 | -0.4 | -6.6 | 0.1 | 51.0* | 53.5*
Cc1nn(-c2ccccc2)c(N2CCCCC2)c1/C=N/NC(=O)c1ccncc1 | -0.1 | 0.9 | 1.2 | 6.6 | nt
O=C(NC1(Cc2ccccc2)CCN(CCc2cccs2)C1=O)c1ccccc1 (configuration not stated) | -0.3 | -5.7 | -1.5 | nt | nt
Cc1nn(-c2cccc(Cl)c2)c2nc(-c3ccncc3)cc(C(=O)N3CCOCC3)c12 | 0.4 | -4.9 | 1.9 | 52.6* | 52.5*
COC(=O)c1cc(C(=O)N2CCN(c3ccccc3OC)CC2)cc([N+](=O)[O-])c1 | -0.2 | -0.6 | -1.8 | 50.9* | 84.7*
Clc1ccc(CNC2CCN(Cc3ccccc3)CC2)cc1 | 0.4 | -4.7 | 1.0 | 1.8 | nt
CCCCCCCCCC1(CC(=O)OCC)SCCN1C(N)=O (configuration not stated) | -0.1 | -5.0 | 6.9 | -26.9 | nt
CCOC(=O)c1[nH]c(C)c(C(=O)OC(C)C(=O)Nc2ncc(Cl)cc2Cl)c1C (configuration not stated) | 0.3 | 6.5 | 9.2 | 57.2* | 39.0
O=C(Cn1cnc2ccccc21)Nc1cccc(S(=O)(=O)N2CCCC2)c1 | 0.5 | -0.9 | 30.3 | -28.4 | nt
OC(c1ccc(F)cc1)c1nc(-c2ccoc2)cs1 (configuration not stated) | -0.3 | -0.7 | 0.5 | -15.9 | nt
CC(OC(=O)c1ccc2c(c1)OCO2)C(=O)NC1CCCCC1 (configuration not stated) | 0.1 | 6.3 | -0.6 | -2.9 | nt
COC(=O)[C@@]1(Cc2ccc(OC)cc2)[C@@H]2C(=CC(=O)[C@H]2CC(=O)C(=O)N2CCCC2)CN1C(=O)c1ccccc1 | 0.1 | 3.8 | -1.0 | 53.1* | 54.6*
CC(NC(=O)C(C)N1c2cccc3cccc(c23)S1(=O)=O)c1ccccc1 (configuration not stated) | 0.1 | -2.0 | 0.1 | nt | nt
O=C(C(=O)N1CCN(c2ccccc2)CC1)c1ccco1 | -0.1 | nt | 0.0 | nt | nt
O=C1OC(c2cccs2)=N/C1=C/c1ccc(-c2cccc(C(=O)O)c2)o1 | -0.3 | 9.4 | 4.5 | 2.4 | nt
CCOC(=O)c1cc(CC)sc1NC(=O)c1ccc(N2C(=O)CCC2=O)cc1 | 0.1 | -14.8 | 0.2 | nt | nt
Cc1nc(SCc2nc3ccccc3[nH]2)c2oc3ccccc3c2n1 | 0.4 | 6.4 | -0.5 | 5.8 | nt
O=C(Nc1ccc(F)cc1F)NC1CCN(S(=O)(=O)c2ccc(F)cc2)CC1 | 0.8 | -8.0 | -0.9 | 3.4 | nt
Cc1nn(-c2ccc([N+](=O)[O-])cc2)c2c1C(c1ccc(OC(F)F)cc1)N1C(=N2)C(=O)Nc2ccccc21 (configuration not stated) | 0.2 | 3.0 | -1.1 | 65.5* | 69.3*
Cc1cc(N2CCN(Cc3cn(C)nc3-c3cccc(Cl)c3)CC2)cc(C)n1 | 0.1 | -10.4 | 2.1 | 71.0* | 77.0*
O=C(COC(=O)c1cc([N+](=O)[O-])ccc1N1CCOCC1)Nc1ccc(Cl)cn1 | -0.8 | -4.9 | -1.2 | 50.7* | 40.0
C=C1c2nc3ccccc3n2C=C(c2ccc(C)cc2)N1c1ccccc1 | 0.6 | 10.7 | 1.3 | 56.4* | 79.5*
SMILES | aDG glyco up | NadD block | MPTP block | TAG inh | TAG conf
Cc1cc(N2CCN(Cc3cn(C)nc3-c3ccccc3F)CC2)cc(C)n1 | -0.1 | -9.8 | -1.2 | 74.3* | 83.6*
Brc1ccc2nc(-c3ccco3)c(CC3CCCCC3)n2c1 | -0.2 | 21.1 | -1.7 | nt | nt
Cn1cc(CN2CCN(c3ncccn3)CC2)c(-c2cccc(Cl)c2)n1 | 0.0 | -10.5 | -1.2 | -16.5 | nt
CC(C)(C)c1csc(NNC(=O)c2ccc(Br)cc2)n1 | -0.1 | 0.6 | -2.6 | 54.6* | 11.7
COC(=O)[C@]1(Cc2ccccc2)N[C@H](c2ccc(-c3cccc(Cl)c3)c(OC)c2)[C@@H]2C(=O)N(C)C(=O)[C@@H]21 | 4.2 | 19.5 | 1.3 | 55.1* | 44.7*
COC(=O)[C@@]1(C(C)C)N=C(c2cc(OC)c(OC)c(OC)c2)[C@]2(O1)C(=O)Nc1ccc(F)cc12 | -0.1 | -1.6 | 0.3 | nt | nt
O=C(NCCC(F)(F)F)C1Cc2c(-c3ccc(Cl)cc3)ccnc2O1 (configuration not stated) | -0.3 | 0.9 | -0.4 | 2.2 | nt
CC1CCN(c2cc(N3CCC(C)CC3)c([N+](=O)[O-])cc2/C=C(\C#N)c2nn(-c3ccccc3)c(N)c2C#N)CC1 | -0.7 | 50.9* | 4.4 | 52.4* | 49.4*
CCNc1nc(SC(C)C(=O)Nc2ccccc2)nc(N(C)C)n1 (configuration not stated) | 0.0 | -1.6 | -1.4 | 53.8* | 28.4
COc1cccc(-c2nc(-c3ccc(NC(=O)Cc4ccccc4OC)cc3)no2)c1 | 0.4 | -8.2 | -1.5 | 50.7* | 55.1*
Cc1ccc(NC(=S)NCC(C)CSc2ccc(Cl)cc2)cc1 (configuration not stated) | 0.1 | -2.9 | 44.0 | -1.5 | nt
CCOc1cc(CNC(C)(C)C)ccc1OCC(=O)Nc1cccc(C(F)(F)F)c1 | 0.3 | -10.2 | 2.4 | 52.1* | 63.3*
CC1(C(=O)Nc2ccc3c(c2)OCO3)Cc2c(-c3cccc(C(N)=O)c3)ccnc2O1 (configuration not stated) | -0.4 | -2.9 | 0.4 | 58.6* | 68.8*
COc1ccc(-c2csc(/C(C#N)=C\c3ccc(OC)c([N+](=O)[O-])c3)n2)cc1 | 0.3 | 4.4 | 1.0 | 3.8 | nt
CCOC(=O)C1CCN(C(=O)N(CC)CC)CC1 | -0.3 | 0.6 | 1.9 | nt | nt
CCn1c(COc2ccc(C(C)C)cc2)nnc1SCC(=O)Nc1nccs1 | -0.2 | 10.0 | 4.4 | 57.3* | 14.6
N#CC1C=Cc2c(ccc3ccccc23)N1C(=O)c1ccccc1 (configuration not stated) | -0.3 | -3.4 | 1.0 | 60.3* | 56.3*
CC(C)(C)OC(=O)NCCCCCNC(=O)c1[nH]cnc1C(=O)Nc1cccc(Cl)c1 | 0.8 | 0.2 | 0.3 | -25.8 | nt
CCOC(=O)c1cc(CC)sc1NC(=O)c1cc(OC)c(OC)c(OC)c1 | 0.1 | -9.1 | 3.2 | 65.6* | 36.9
